According to PubChem BioAssay (NCI):
Compounds without any hit were thinned out: in the full panel of roughly 83,000, 20% have a hit.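 Single-dose data. Exposure time 48 hours. Values below 10 considered active.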 Unmarked numbers belong to inactive results. Calls of active or inactive are those of the source.

What follows are compounds tested on HL-60(TB) leukemia (assay: NCI-60 one-dose screen, 48 h (100 = growth as untreated, 0 = no growth, -100 = all killed)). Settings: 10 µM unless noted.

Row | SMILES | growth
1 | CC(C)c1ccc(C(=O)Nc2sc3c(CN(C)C)c(O)ccc3c2C(N)=O)cc1 | 24.2%
2 | COc1ccc(-c2nc3cc(C(=O)Nc4cc(OC)c(OC)c(OC)c4)ccc3n2C2CCCCC2)cc1 | 85.9%
3 | O=C(Nc1cccc(-c2ccc(Cl)c(C(F)(F)F)c2)c1)C1CCN(Cc2cccc3cccnc23)CC1 | -53.9% (active)
4 | C/C(=N\Nc1ccc([N+](=O)[O-])cc1[N+](=O)[O-])c1ccc(Br)cc1 | 101%
5 | CC(C)C[C@H](NC(=O)CCn1ccc2ccccc2c1=O)B(O)O | 28.1%
6 | Nc1ncnc2c1N=C(c1ccc(Cl)cc1)CC(c1ccc3c(c1)OCO3)N2 (stereo not given) | 90.7%
7 | N#Cc1c(N)n2c(nc1=Nc1ccc(Cl)cc1)sc1cc(Cl)ccc12 | 117%
8 | O=S(=O)(c1ccc(N/N=C\c2ccccc2Cl)cc1)c1ccc(N/N=C/c2ccccc2Cl)cc1 | 74%
9 | CCn1cc(C(=O)O)c(=O)c2cc(F)c(N3CCN(CC(=O)Nc4ccc(S(=O)(=O)Nc5nccc(C)n5)cc4)C(C)C3)c(F)c21 (stereo not given) | 115%
10 | CCCCCCCCCCN=C(N)N=C(N)N | 1.55% (active)
11 | COC(=O)c1ccc(NC(N)=NCCC(C)(C)c2ccc(C(F)(F)F)cc2)nc1 | -41.4% (active)
12 | N#C/C(=C\c1c(-c2ccccc2)[nH]c2ccccc12)C(=O)c1ccccc1 | 2.79% (active)
13 | CCc1nc(C(N)=O)c(Nc2ccc(N3CCC(N4CCN(C)CC4)CC3)c(OC)c2)nc1NC1CCOCC1 | 9.89% (active)
14 | O=C(O)CC(C(=O)O)/C(=C\c1ccccc1)c1ccccc1 (stereo not given) | 107%
15 | C=C(C)C1CCC2(C(=O)O)CCC3(C)C(CCC4C5(C)CCC(O)C(C)(C)C5CCC43C)C12 (stereo not given) | -40% (active)
16 | CCCCCN1C=C/C(=C\C(=O)n2ccc3ccccc32)c2ccccc21 | 103%
17 | COc1ccc2c(c1)c(CC(=O)NCCOCCOCC(=O)Nc1ccc(OC)c(C(N)=O)c1O)c(C)n2C(=O)c1ccc(Cl)cc1 | 107%
18 | CCc1nc2cc(/C=C/C(=O)NO)ccc2c(=O)n1CCc1ccc(OC)cc1 | 0.921% (active)
19 | CC/C=C\C[C@H](F)C/C=C1/C(=O)C=C[C@@H]1C/C=C\CCCC(=O)O | -16.1% (active)
20 | O=C(N/N=C/C=C/c1ccc([N+](=O)[O-])o1)c1cc2ccccc2cc1O | 3.51% (active)

Row | SMILES | growth
21 | COC(=O)C12C3C(=O)N(c4ccc(OC)cc4)C(=O)C3C(c3cn(-c4ccccc4)nc3C)N1[C@H](c1cn(-c3ccccc3)nc1C)[C@@H]1C(=O)N(c3ccc(OC)cc3)C(=O)[C@@H]12 (stereo not given in full) | 106%
22 | CCOC(=O)CC1C(CNC(=O)NC)OC(n2cnc3c(NC(=O)Nc4ccccc4)ncnc32)C1O[Si](C)(C)C(C)(C)C (stereo not given) | 44.5%
23 | CC(C)c1ccc2occ(C=C3C(=O)NC(=O)NC3=O)c(=O)c2c1 | 74.8%
24 | Cc1ccc(C(C)C)c(OCc2ccc(C(=O)N/N=C/c3cccc(O)c3O)cc2)c1 | -4.57% (active)
25 | CCOC(=O)C(CC(c1ccccc1)N1CCCCC1)[N+](=O)[O-] (stereo not given) | 73.4%
26 | C=C(C)[C@@H]1CC[C@]2(COC(=O)c3cccnc3)CC[C@]3(C)[C@H](CC[C@@H]4[C@@]5(C)CCCN(C(=O)c6cccnc6)C(C)(C)[C@@H]5CC[C@]43C)[C@@H]12 | 11.6%
27 | Oc1c(CN2CCCC2)cc(COCc2ccccc2)c2cccnc12 | 10.6%
28 | O=c1ccc(N=Nc2ccc([N+](=O)[O-])cc2)ccc1O | 10%
29 | COc1ccc2[nH]c(O)c(/C=c3/ccc4c(c3)N=C(c3ccc(F)cc3)N=4)c2c1 | 99.9%
30 | COc1cc(Nc2ncccc2/C=C/C(=O)c2cc(OC)c(OC)c(OC)c2)cc(OC)c1OC | 73.1%
31 | O=NN(CCCl)C(=O)Nc1ccc(NC(=O)N(CCCl)N=O)cc1 | 94.8%
32 | COc1ccc(C(=O)/C=C/c2sc(Cl)nc2Cl)cc1 | 32.3%
33 | CCCCCCCCC(C)C(=O)N1CCCC1C(=O)N1C(CC(=O)CC)CC(C)CC1C(=O)NC(C)C(=O)NC(C)(C)C(=O)NC(C)(C)C(=O)NC(C(=O)NC(C)C(=O)NC(C)(C)C(=O)NC(C)(C)C(=O)NC(C)CN(C)CCO)C(C)CC (stereo not given) | -51.8% (active)
34 | COc1ccc2c(c1)sc1nc(-c3ccccc3)c(-c3cccnc3)n12 | 105%
35 | COc1cc(-c2nc(N)n(CC(=O)Nc3ccc(/C(C)=N\O)cc3)n2)cc(OC)c1OC | 91.6%
36 | COc1cc(/C(C#N)=C/c2ccc3c(c2OC)OCO3)cc2c1OCO2 | 26.9%
37 | c1ccc(COCC[P+](c2ccccc2)(c2ccccc2)c2ccccc2)cc1 | -52.2% (active)
38 | COc1ccccc1NC(=O)Nc1ccc(-c2nc3ccccc3o2)cc1 | 88.5%
39 | CCCCCC1CCCCN1C(=O)OCCCC (stereo not given) | 102%
40 | COc1ccc(-c2cn[nH]c2-c2cc(OC)c(OC)c(OC)c2)cc1OCc1ccccc1 | 20.4%
